Inconclusive results are not listed. Active and inactive are the calls of the source. Calls follow the shape of the dose curve; as a rule, active = well fitted inhibition curve with a large enough effect; inconclusive = small, poorly fitted or top-dose-only effect; inactive = flat fitted curve, though single readings scatter.
Legend:
Experiment in all cases: qHTS profiling for inhibitors of Plasmodium falciparum proliferation (AID 504749); also: nearly all actives have a fitted effect of over 60% in size
Conditions in all cases: P. falciparum in erythrocytes, SYBR Green DNA, 72 h; series mostly up to 28.7 µM
CP238 = system: CP238
Procedure, shortened: (§1)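 Parasite proliferation within erythrocytes, 72 h exposure. Endpoint: SYBR Green I fluorescence after overnight lysis at room temperature. Controls: 0.29 uM artemisinin, DMSO.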

CP247 = system: CP247
Procedure, shortened: as §1

CP250 = system: CP250
Procedure, shortened: as §1

CP252 = system: CP252
Procedure, shortened: as §1

CP256 = system: CP256
Procedure, shortened: as §1

CP260 = system: CP260
Procedure, shortened: as §1

CP262 = system: CP262
Procedure, shortened: as §1

CP265 = system: CP265
Procedure, shortened: as §1

CP266 = system: CP266
Procedure, shortened: as §1

CP268 = system: CP268
Procedure, shortened: as §1

CP269 = system: CP269
Procedure, shortened: as §1

CP286 = system: CP286
Procedure, shortened: as §1

CP291 = system: CP291
Procedure, shortened: as §1

CP297 = system: CP297
Procedure, shortened: as §1

CP305 = system: CP305
Procedure, shortened: as §1

CP315 = system: CP315
Procedure, shortened: as §1

CP325 = system: CP325
Procedure, shortened: as §1

CP329 = system: CP329
Procedure, shortened: as §1

CP335 = system: CP335
Procedure, shortened: as §1

DFO2036 = system: DFO2036
Procedure, shortened: as §1

DIV14 = system: DIV14
Procedure, shortened: as §1

DIV17 = system: DIV17
Procedure, shortened: as §1

DIV30 = system: DIV30
Procedure, shortened: as §1

Dd2 = system: Dd2
Procedure, shortened: as §1

ECU = system: ECU
Procedure, shortened: as §1

FAB9 = system: FAB9
Procedure, shortened: as §1

GB4 = system: GB4
Procedure, shortened: as §1

HB3 = system: HB3
Procedure, shortened: as §1

ICS = system: ICS
Procedure, shortened: as §1

JCK = system: JCK
Procedure, shortened: as §1

N140 = system: N140
Procedure, shortened: as §1

P93_24 = system: P93_24
Procedure, shortened: as §1

P94_40 = system: P94_40
Procedure, shortened: as §1

PAD = system: PAD
Procedure, shortened: as §1

PC15 = system: PC15
Procedure, shortened: as §1

PC26 = system: PC26
Procedure, shortened: as §1

PC49 = system: PC49
Procedure, shortened: as §1

SC27B = system: SC27B
Procedure, shortened: as §1

TAB109 = system: TAB109
Procedure, shortened: as §1

TAB113 = system: TAB113
Procedure, shortened: as §1

TAB165 = system: TAB165
Procedure, shortened: as §1

Measured: Potency

COC(=O)[C@@H]1[C@@H]2C[C@H]3c4[nH]c5ccccc5c4CCN3C[C@@H]2CC[C@@H]1O
inactive: all assays above
